# Assay results taken from publication PMC7862700, “An all-to-all approach to the identification of sequence-specific readers for epigenetic DNA modifications on cytosine”.
# Molecular target: T1, ETV2 (Homo sapiens, UniProt O00321 1-342)
# T1 sequence: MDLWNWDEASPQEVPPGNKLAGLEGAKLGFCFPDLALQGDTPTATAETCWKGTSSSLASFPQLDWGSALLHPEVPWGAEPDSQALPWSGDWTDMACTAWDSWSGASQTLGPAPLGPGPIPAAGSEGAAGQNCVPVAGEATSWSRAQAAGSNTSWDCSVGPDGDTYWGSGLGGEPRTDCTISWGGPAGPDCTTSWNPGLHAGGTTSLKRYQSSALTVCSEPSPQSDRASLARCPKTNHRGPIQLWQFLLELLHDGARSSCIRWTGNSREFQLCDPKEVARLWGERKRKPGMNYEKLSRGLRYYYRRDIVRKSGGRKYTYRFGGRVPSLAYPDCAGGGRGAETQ
# Assay: DAPPL (digital affinity profiling via proximity ligation, sequencing); 10 mM Tris-HCl pH 7.5, 50 mM NaCl, 1 mM DTT, 4% glycerol, room temperature, 30 min; GST-TFs on glutathione beads, 16-mer random dsDNA library, 0.1% formaldehyde crosslink after washing; high values mean tight binding
# Settings: protein: recombinant; tags: N-terminal GST; dsDNA, one strand shown
# Method in brief: (§1)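 Binding signal is given per hexamer as its read frequency for a factor divided by its frequency in the tag-only sample. GST-fused human transcription factors were expressed in yeast, captured on glutathione beads, barcoded with DNA and pooled with that sample, then incubated with 200 nmole of a 16-mer random double-stranded DNA library in Tris/NaCl/DTT/glycerol buffer for 30 min at room temperature. The pools were then washed, crosslinked, proximity-ligated, amplified by PCR and sequenced on an Illumina NextSeq500.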
row,Sequence,binding signal
1,CCTACT,"1.61 fold enrichment (6-mer frequency, TF over GST control)"
2,TCCTAG,"1.23 fold enrichment (6-mer frequency, TF over GST control)"
3,GCACTT,"1.66 fold enrichment (6-mer frequency, TF over GST control)"
4,TATCAT,"1.24 fold enrichment (6-mer frequency, TF over GST control)"
5,ATAGTA,"1.34 fold enrichment (6-mer frequency, TF over GST control)"
6,TCATCC,"1.44 fold enrichment (6-mer frequency, TF over GST control)"
7,CCATAA,"1.24 fold enrichment (6-mer frequency, TF over GST control)"
8,TACGCG,"1.21 fold enrichment (6-mer frequency, TF over GST control)"
9,TAATCT,"1.34 fold enrichment (6-mer frequency, TF over GST control)"
10,GCTTGC,"1.31 fold enrichment (6-mer frequency, TF over GST control)"
11,TTCGTT,"1.46 fold enrichment (6-mer frequency, TF over GST control)"
12,TCAACC,"1.3 fold enrichment (6-mer frequency, TF over GST control)"
13,TGCTAT,"1.71 fold enrichment (6-mer frequency, TF over GST control)"
14,CTACTC,"1.38 fold enrichment (6-mer frequency, TF over GST control)"
15,ATCAAC,"1.18 fold enrichment (6-mer frequency, TF over GST control)"
16,CTTGCG,"1.29 fold enrichment (6-mer frequency, TF over GST control)"
17,ATGTTC,"1.14 fold enrichment (6-mer frequency, TF over GST control)"
18,ATGAGC,"1.3 fold enrichment (6-mer frequency, TF over GST control)"
19,AAATCA,"1.39 fold enrichment (6-mer frequency, TF over GST control)"
20,TGACCC,"1.56 fold enrichment (6-mer frequency, TF over GST control)"

row,Sequence,binding signal
1,TAAATT,"1.34 fold enrichment (6-mer frequency, TF over GST control)"
2,TCCTTG,"1 fold enrichment (6-mer frequency, TF over GST control)"
3,CCATAT,"1.29 fold enrichment (6-mer frequency, TF over GST control)"
4,CTAACT,"1.27 fold enrichment (6-mer frequency, TF over GST control)"
5,CTGCTT,"1.93 fold enrichment (6-mer frequency, TF over GST control)"
6,AATTAC,"1.38 fold enrichment (6-mer frequency, TF over GST control)"
7,TGTGCT,"1.21 fold enrichment (6-mer frequency, TF over GST control)"
8,ATACAA,"1.04 fold enrichment (6-mer frequency, TF over GST control)"
9,TTACTA,"1.34 fold enrichment (6-mer frequency, TF over GST control)"
10,ACTCGT,"1.21 fold enrichment (6-mer frequency, TF over GST control)"
11,AAACAA,"1.31 fold enrichment (6-mer frequency, TF over GST control)"
12,AAAAAG,"1.08 fold enrichment (6-mer frequency, TF over GST control)"
13,CCCGAT,"1.02 fold enrichment (6-mer frequency, TF over GST control)"
14,TATTCA,"1.35 fold enrichment (6-mer frequency, TF over GST control)"
15,CAATTA,"1.03 fold enrichment (6-mer frequency, TF over GST control)"
16,CTTTTG,"1.25 fold enrichment (6-mer frequency, TF over GST control)"
17,ACGTCC,"1.39 fold enrichment (6-mer frequency, TF over GST control)"
18,CCCTTC,"1.33 fold enrichment (6-mer frequency, TF over GST control)"
19,ATGACA,"1.19 fold enrichment (6-mer frequency, TF over GST control)"
20,AATCAA,"1.48 fold enrichment (6-mer frequency, TF over GST control)"

# Molecular target: T2, ELF3 (Homo sapiens, UniProt P78545 1-371)
# T2 sequence: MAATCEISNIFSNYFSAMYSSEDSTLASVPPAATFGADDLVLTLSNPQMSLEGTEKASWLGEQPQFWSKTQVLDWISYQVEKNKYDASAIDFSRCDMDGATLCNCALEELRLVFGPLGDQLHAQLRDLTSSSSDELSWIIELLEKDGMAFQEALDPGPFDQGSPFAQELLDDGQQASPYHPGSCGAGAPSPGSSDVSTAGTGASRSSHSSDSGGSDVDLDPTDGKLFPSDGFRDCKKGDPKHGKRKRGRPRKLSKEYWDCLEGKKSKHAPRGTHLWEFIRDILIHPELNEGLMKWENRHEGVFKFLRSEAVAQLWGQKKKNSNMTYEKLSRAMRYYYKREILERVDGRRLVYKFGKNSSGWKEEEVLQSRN
# Assay: as above
# Settings: protein: recombinant; tags: N-terminal GST; dsDNA, one strand shown
# Method in brief: as §1
row,Sequence,binding signal
1,CCTACT,"1.41 fold enrichment (6-mer frequency, TF over GST control)"
2,TCCTAG,"1.2 fold enrichment (6-mer frequency, TF over GST control)"
3,GCACTT,"1.85 fold enrichment (6-mer frequency, TF over GST control)"
4,TATCAT,"1.11 fold enrichment (6-mer frequency, TF over GST control)"
5,ATAGTA,"1.2 fold enrichment (6-mer frequency, TF over GST control)"
6,TCATCC,"1.49 fold enrichment (6-mer frequency, TF over GST control)"
7,CCATAA,"1.07 fold enrichment (6-mer frequency, TF over GST control)"
8,TACGCG,"1.19 fold enrichment (6-mer frequency, TF over GST control)"
9,TAATCT,"1.57 fold enrichment (6-mer frequency, TF over GST control)"
10,GCTTGC,"1.03 fold enrichment (6-mer frequency, TF over GST control)"
11,TTCGTT,"1.38 fold enrichment (6-mer frequency, TF over GST control)"
12,TCAACC,"1.16 fold enrichment (6-mer frequency, TF over GST control)"
13,TGCTAT,"1.6 fold enrichment (6-mer frequency, TF over GST control)"
14,CTACTC,"1.32 fold enrichment (6-mer frequency, TF over GST control)"
15,ATCAAC,"1.08 fold enrichment (6-mer frequency, TF over GST control)"
16,CTTGCG,"1.46 fold enrichment (6-mer frequency, TF over GST control)"
17,ATGTTC,"1.15 fold enrichment (6-mer frequency, TF over GST control)"
18,ATGAGC,"1.35 fold enrichment (6-mer frequency, TF over GST control)"
19,AAATCA,"1.27 fold enrichment (6-mer frequency, TF over GST control)"
20,TGACCC,"1.37 fold enrichment (6-mer frequency, TF over GST control)"

row,Sequence,binding signal
1,TAAATT,"1.32 fold enrichment (6-mer frequency, TF over GST control)"
2,TCCTTG,"1.31 fold enrichment (6-mer frequency, TF over GST control)"
3,CCATAT,"1.37 fold enrichment (6-mer frequency, TF over GST control)"
4,CTAACT,"1.21 fold enrichment (6-mer frequency, TF over GST control)"
5,CTGCTT,"1.28 fold enrichment (6-mer frequency, TF over GST control)"
6,AATTAC,"1.36 fold enrichment (6-mer frequency, TF over GST control)"
7,TGTGCT,"1.27 fold enrichment (6-mer frequency, TF over GST control)"
8,ATACAA,"1.16 fold enrichment (6-mer frequency, TF over GST control)"
9,TTACTA,"1.25 fold enrichment (6-mer frequency, TF over GST control)"
10,ACTCGT,"1.25 fold enrichment (6-mer frequency, TF over GST control)"
11,AAACAA,"1.49 fold enrichment (6-mer frequency, TF over GST control)"
12,AAAAAG,"1.28 fold enrichment (6-mer frequency, TF over GST control)"
13,CCCGAT,"1.2 fold enrichment (6-mer frequency, TF over GST control)"
14,TATTCA,"1.31 fold enrichment (6-mer frequency, TF over GST control)"
15,CAATTA,"1.22 fold enrichment (6-mer frequency, TF over GST control)"
16,CTTTTG,"1.39 fold enrichment (6-mer frequency, TF over GST control)"
17,ACGTCC,"1.39 fold enrichment (6-mer frequency, TF over GST control)"
18,CCCTTC,"1.46 fold enrichment (6-mer frequency, TF over GST control)"
19,ATGACA,"1.33 fold enrichment (6-mer frequency, TF over GST control)"
20,AATCAA,"1.24 fold enrichment (6-mer frequency, TF over GST control)"

# Molecular target: CRX (Homo sapiens, UniProt O43186 1-299)
# Sequence (O43186 whole entry): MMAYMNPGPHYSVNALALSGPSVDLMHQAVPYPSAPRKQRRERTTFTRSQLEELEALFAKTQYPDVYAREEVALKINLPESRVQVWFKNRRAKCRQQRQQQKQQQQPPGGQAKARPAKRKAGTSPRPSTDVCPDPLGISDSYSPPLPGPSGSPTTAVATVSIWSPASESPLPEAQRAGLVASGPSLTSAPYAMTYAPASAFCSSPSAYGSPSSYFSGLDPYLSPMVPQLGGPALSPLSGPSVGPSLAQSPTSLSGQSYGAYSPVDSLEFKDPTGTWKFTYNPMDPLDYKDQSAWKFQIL
# Assay: as above
# Settings: protein: recombinant; tags: N-terminal GST; dsDNA, one strand shown
# Method in brief: as §1
row,Sequence,binding signal
1,CCTACT,"1.61 fold enrichment (6-mer frequency, TF over GST control)"
2,TCCTAG,"1.29 fold enrichment (6-mer frequency, TF over GST control)"
3,GCACTT,"1.16 fold enrichment (6-mer frequency, TF over GST control)"
4,TATCAT,"1.41 fold enrichment (6-mer frequency, TF over GST control)"
5,ATAGTA,"1.24 fold enrichment (6-mer frequency, TF over GST control)"
6,TCATCC,"1.65 fold enrichment (6-mer frequency, TF over GST control)"
7,CCATAA,"1.64 fold enrichment (6-mer frequency, TF over GST control)"
8,TACGCG,"1.24 fold enrichment (6-mer frequency, TF over GST control)"
9,TAATCT,"5.78 fold enrichment (6-mer frequency, TF over GST control)"
10,GCTTGC,"1.14 fold enrichment (6-mer frequency, TF over GST control)"
11,TTCGTT,"1.3 fold enrichment (6-mer frequency, TF over GST control)"
12,TCAACC,"1.09 fold enrichment (6-mer frequency, TF over GST control)"
13,TGCTAT,"1.3 fold enrichment (6-mer frequency, TF over GST control)"
14,CTACTC,"1.28 fold enrichment (6-mer frequency, TF over GST control)"
15,ATCAAC,"1.25 fold enrichment (6-mer frequency, TF over GST control)"
16,CTTGCG,"1.13 fold enrichment (6-mer frequency, TF over GST control)"
17,ATGTTC,"1.22 fold enrichment (6-mer frequency, TF over GST control)"
18,ATGAGC,"1.31 fold enrichment (6-mer frequency, TF over GST control)"
19,AAATCA,"1.33 fold enrichment (6-mer frequency, TF over GST control)"
20,TGACCC,"1.13 fold enrichment (6-mer frequency, TF over GST control)"

row,Sequence,binding signal
1,TAAATT,"1.76 fold enrichment (6-mer frequency, TF over GST control)"
2,TCCTTG,"1.11 fold enrichment (6-mer frequency, TF over GST control)"
3,CCATAT,"1.09 fold enrichment (6-mer frequency, TF over GST control)"
4,CTAACT,"1.21 fold enrichment (6-mer frequency, TF over GST control)"
5,CTGCTT,"1.69 fold enrichment (6-mer frequency, TF over GST control)"
6,AATTAC,"1.74 fold enrichment (6-mer frequency, TF over GST control)"
7,TGTGCT,"1.1 fold enrichment (6-mer frequency, TF over GST control)"
8,ATACAA,"1.07 fold enrichment (6-mer frequency, TF over GST control)"
9,TTACTA,"2.18 fold enrichment (6-mer frequency, TF over GST control)"
10,ACTCGT,"1.08 fold enrichment (6-mer frequency, TF over GST control)"
11,AAACAA,"1.06 fold enrichment (6-mer frequency, TF over GST control)"
12,AAAAAG,"1.2 fold enrichment (6-mer frequency, TF over GST control)"
13,CCCGAT,"1.37 fold enrichment (6-mer frequency, TF over GST control)"
14,TATTCA,"1.42 fold enrichment (6-mer frequency, TF over GST control)"
15,CAATTA,"1.25 fold enrichment (6-mer frequency, TF over GST control)"
16,CTTTTG,"1.43 fold enrichment (6-mer frequency, TF over GST control)"
17,ACGTCC,"1.01 fold enrichment (6-mer frequency, TF over GST control)"
18,CCCTTC,"1.05 fold enrichment (6-mer frequency, TF over GST control)"
19,ATGACA,"1.09 fold enrichment (6-mer frequency, TF over GST control)"
20,AATCAA,"1.32 fold enrichment (6-mer frequency, TF over GST control)"
